From PubChem BioAssay (NCATS)
Results filed as inconclusive are left out. Activity calls are given as the source filed them. Calls come from the whole dose curve; as a rule, active = well fitted curve in the direction sought with a large enough effect; inconclusive = small, poorly fitted or top-dose-only effect, or another doubt; inactive = no such curve, though single readings can be large; an effect the other way counts as inactive or inconclusive.

target: Glutaminase kidney isoform, mitochondrial (Homo sapiens) (UniProt O94925); test: qHTS for Inhibitors of Glutaminase (GLS): LOPAC Validation (AID 624146); conditions: glutaminase enzyme activity inhibition; series mostly up to 46.1 µM; activity change, negative = inhibition: at the top concentration;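 note: glutamate product detected by oxidase and peroxidase coupled Amplex red fluorescence gain; % is set by controls: 0 for no effect and ±100 for the full control effect; nearly all actives have a fitted effect of over 60% in size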
Procedure, shortened: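 hKGA in 45 mM KH2PO4 pH 8.2, 0.02% Tween-20 with pin-transferred compounds; 1 mM L-glutamine (stock) plus glutamate oxidase/HRP/Amplex Red coupling added. Fluorescence read initially and after 30 min at RT.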

Sequence of Glutaminase kidney isoform, mitochondrial (Homo sapiens) (O94925 whole entry, looked up, canonical isoform): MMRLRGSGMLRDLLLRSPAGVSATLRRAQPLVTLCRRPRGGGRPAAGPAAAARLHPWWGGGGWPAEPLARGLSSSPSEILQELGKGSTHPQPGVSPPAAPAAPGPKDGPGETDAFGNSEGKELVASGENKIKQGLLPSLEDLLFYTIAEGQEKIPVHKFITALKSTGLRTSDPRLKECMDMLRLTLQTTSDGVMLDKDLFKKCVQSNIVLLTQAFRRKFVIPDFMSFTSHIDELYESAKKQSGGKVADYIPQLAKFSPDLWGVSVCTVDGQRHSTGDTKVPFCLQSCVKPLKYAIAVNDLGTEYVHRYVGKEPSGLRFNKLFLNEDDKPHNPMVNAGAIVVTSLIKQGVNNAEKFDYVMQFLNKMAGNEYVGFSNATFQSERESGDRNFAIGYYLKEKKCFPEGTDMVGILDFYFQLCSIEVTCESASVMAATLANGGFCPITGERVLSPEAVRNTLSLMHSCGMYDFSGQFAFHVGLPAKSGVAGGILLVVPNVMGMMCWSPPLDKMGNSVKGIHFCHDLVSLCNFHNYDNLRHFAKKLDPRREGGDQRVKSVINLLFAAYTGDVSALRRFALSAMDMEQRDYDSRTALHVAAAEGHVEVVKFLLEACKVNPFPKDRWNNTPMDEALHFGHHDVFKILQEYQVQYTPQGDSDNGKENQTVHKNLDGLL

SMILES | activity change, negative = inhibition
CCO/C([O-])=N/c1c[n+](N2CCOCC2)no1 | -21.8% (inactive)
NC(=O)c1cn(Cc2c(F)cccc2F)nn1 | -9.14% (inactive)
CN(C)CC[C@@H](c1ccc(Br)cc1)c1ccccn1 | -6.95% (inactive)
CC(=O)OC(C)C[N+](C)(C)C (stereo not given) | -20.2% (inactive)
CC(=O)OCC1=C(C(=O)O)N2C(=O)[C@@H](NC(=O)Cc3cccs3)[C@H]2SC1 | -29.9% (inactive)
CSc1ccc(C(=O)c2[nH]c(=O)[nH]c2C)cc1 | -17.7% (inactive)
CNC1(C)C2CCC(C2)C1(C)C (stereo not given) | 44.9% (inactive)
CCCOc1ccccc1-c1nc2n[nH]nc2c(=O)[nH]1 | 6.26% (inactive)
CCc1cccc(N(C)C(N)=Nc2cccc3ccccc23)c1 | -12.6% (inactive)
CC[N+](C)(C)c1cccc(O)c1 | -37% (inactive)
CN1C(=O)CC[C@H]1c1cccnc1 | -11.1% (inactive)
NC(N)=N/N=C/c1c(Cl)cccc1Cl | 1.53% (inactive)
CN(C)C(=O)Oc1cccc([N+](C)(C)C)c1 | 20.4% (inactive)
CCCN(CCC)CCc1cccc2c1CC(=O)N2 | -18.7% (inactive)
O=C(O)CN(CCOCCOCCN(CC(=O)O)CC(=O)O)CC(=O)O | -9.74% (inactive)
CCCNC(C)C(=O)Nc1ccccc1C (stereo not given) | 18.6% (inactive)
O=C(O)CP(=O)(O)O | -19.3% (inactive)
CCNC(=O)N1CCN(CCCC(c2ccc(F)cc2)c2ccc(F)cc2)CC1 | 4.39% (inactive)

SMILES | activity change, negative = inhibition
CN1C[C@H](C(=O)N[C@]2(C)O[C@@]3(O)[C@@H]4CCCN4C(=O)[C@H](Cc4ccccc4)N3C2=O)C[C@@H]2c3cccc4[nH]cc(c34)C[C@H]21 | 470% (inactive)
NC/C=C/C(=O)O | -13.7% (inactive)
NC1=NCC2c3ccccc3Cc3ccccc3N12 (stereo not given) | 13.2% (inactive)
C=CCc1ccccc1OCC(O)CNC(C)C (stereo not given) | -7.81% (inactive)
O=C(O)CN(CCN(CC(=O)O)CC(=O)O)CCN(CC(=O)O)CC(=O)O | -4.22% (inactive)
O=C1CC2(CCCC2)CC(=O)N1CCCCN1CCN(c2ncccn2)CC1 | -2.6% (inactive)
CCCN(CCC)C(=O)C(CCC(=O)O)NC(=O)c1ccccc1 (stereo not given) | -9.24% (inactive)
Cc1nnc(SCC2=C(C(=O)O)N3C(=O)[C@@H](NC(=O)Cn4cnnn4)[C@H]3SC2)s1 | -12.8% (inactive)
COCCc1ccc(OCC(O)CNC(C)C)cc1 (stereo not given) | -5.95% (inactive)
CC(=O)Oc1cc(C(C)C)c(OCCN(C)C)cc1C | 48.8% (inactive)
COC(=O)C1=C(C)NC(C)=C(C(=O)OC(C)(C)CN(C)CCC(c2ccccc2)c2ccccc2)C1c1cccc([N+](=O)[O-])c1 (stereo not given) | -25.1% (inactive)
COc1cc(C(=O)OCCCN2CCCN(CCCOC(=O)c3cc(OC)c(OC)c(OC)c3)CC2)cc(OC)c1OC | -7.71% (inactive)
CN(C)C(=O)Oc1ccc[n+](C)c1 | -9.16% (inactive)
CCCC(C(=O)OCCN(CC)CC)(c1ccccc1)c1ccccc1 | 4.88% (inactive)
CCCN1C[C@H](CSC)C[C@@H]2c3cccc4[nH]cc(c34)C[C@H]21 | -7.23% (inactive)
COc1ccc([C@@H]2Sc3ccccc3N(CCN(C)C)C(=O)[C@@H]2OC(C)=O)cc1 | -21.3% (inactive)
Fc1ccc(C(c2ccc(F)cc2)N2CCN(C/C=C/c3ccccc3)CC2)cc1 | -17.7% (inactive)

system: not listed separately; test: qHTS of Trypanosoma Brucei Inhibitors: LOPAC Validation (AID 624147); conditions: purified enzyme assay, luminescence, 45 min; series mostly up to 57.5 µM; activity change, negative = inhibition: at the top concentration; note: 0% is about no effect
Procedure, shortened: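 Readout: single end-point luminescence (Kinase-Glo Plus, 10 min). Reaction conditions were TbPYK/substrate plus 130 uM ADP, 45 min at RT, pH 7.2 TEA buffer. No-enzyme wells served as controls, and data were normalized before concentration-response fitting.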

SMILES | activity change, negative = inhibition
CCO/C([O-])=N/c1c[n+](N2CCOCC2)no1 | -8.85% (inactive)
NC(=O)c1cn(Cc2c(F)cccc2F)nn1 | -12.3% (inactive)
CN(C)CC[C@@H](c1ccc(Br)cc1)c1ccccn1 | -15.3% (inactive)
CC(=O)OC(C)C[N+](C)(C)C (stereo not given) | -8.66% (inactive)
CC(=O)OCC1=C(C(=O)O)N2C(=O)[C@@H](NC(=O)Cc3cccs3)[C@H]2SC1 | -10.5% (inactive)
CSc1ccc(C(=O)c2[nH]c(=O)[nH]c2C)cc1 | 2.18% (inactive)
CNC1(C)C2CCC(C2)C1(C)C (stereo not given) | -10.5% (inactive)
CCCOc1ccccc1-c1nc2n[nH]nc2c(=O)[nH]1 | -12% (inactive)
CCc1cccc(N(C)C(N)=Nc2cccc3ccccc23)c1 | 4.91% (inactive)
CC[N+](C)(C)c1cccc(O)c1 | 6.72% (inactive)
CN1C(=O)CC[C@H]1c1cccnc1 | -5.63% (inactive)
NC(N)=N/N=C/c1c(Cl)cccc1Cl | -8.76% (inactive)
CN(C)C(=O)Oc1cccc([N+](C)(C)C)c1 | -7.77% (inactive)
CCCN(CCC)CCc1cccc2c1CC(=O)N2 | -17.2% (inactive)
O=C(O)CN(CCOCCOCCN(CC(=O)O)CC(=O)O)CC(=O)O | 8.36% (inactive)
CCCNC(C)C(=O)Nc1ccccc1C (stereo not given) | 3.66% (inactive)
O=C(O)CP(=O)(O)O | -3.33% (inactive)
CCNC(=O)N1CCN(CCCC(c2ccc(F)cc2)c2ccc(F)cc2)CC1 | -6.01% (inactive)

SMILES | activity change, negative = inhibition
CN1C[C@H](C(=O)N[C@]2(C)O[C@@]3(O)[C@@H]4CCCN4C(=O)[C@H](Cc4ccccc4)N3C2=O)C[C@@H]2c3cccc4[nH]cc(c34)C[C@H]21 | -7.64% (inactive)
NC/C=C/C(=O)O | -4.73% (inactive)
NC1=NCC2c3ccccc3Cc3ccccc3N12 (stereo not given) | -10.7% (inactive)
C=CCc1ccccc1OCC(O)CNC(C)C (stereo not given) | 6.57% (inactive)
O=C(O)CN(CCN(CC(=O)O)CC(=O)O)CCN(CC(=O)O)CC(=O)O | 6.25% (inactive)
O=C1CC2(CCCC2)CC(=O)N1CCCCN1CCN(c2ncccn2)CC1 | -8.43% (inactive)
CCCN(CCC)C(=O)C(CCC(=O)O)NC(=O)c1ccccc1 (stereo not given) | -1.56% (inactive)
Cc1nnc(SCC2=C(C(=O)O)N3C(=O)[C@@H](NC(=O)Cn4cnnn4)[C@H]3SC2)s1 | -2.23% (inactive)
COCCc1ccc(OCC(O)CNC(C)C)cc1 (stereo not given) | -10.9% (inactive)
CC(=O)Oc1cc(C(C)C)c(OCCN(C)C)cc1C | -2.44% (inactive)
COC(=O)C1=C(C)NC(C)=C(C(=O)OC(C)(C)CN(C)CCC(c2ccccc2)c2ccccc2)C1c1cccc([N+](=O)[O-])c1 (stereo not given) | -3.44% (inactive)
COc1cc(C(=O)OCCCN2CCCN(CCCOC(=O)c3cc(OC)c(OC)c(OC)c3)CC2)cc(OC)c1OC | -2.14% (inactive)
CN(C)C(=O)Oc1ccc[n+](C)c1 | -7.62% (inactive)
CCCC(C(=O)OCCN(CC)CC)(c1ccccc1)c1ccccc1 | -6.29% (inactive)
CCCN1C[C@H](CSC)C[C@@H]2c3cccc4[nH]cc(c34)C[C@H]21 | 0.818% (inactive)
COc1ccc([C@@H]2Sc3ccccc3N(CCN(C)C)C(=O)[C@@H]2OC(C)=O)cc1 | -1.15% (inactive)
Fc1ccc(C(c2ccc(F)cc2)N2CCN(C/C=C/c3ccccc3)CC2)cc1 | -11.7% (inactive)
